# Source: PubChem BioAssay (Tox21)
# Records with an inconclusive call do not appear. Where a call stands in place of a potency, no number is given. Values without a mark were called inactive. Calls of active or inactive are those of the source. Calls follow the shape of the dose curve; as a rule, active = well fitted curve in the direction sought with a large enough effect in the repeat runs; inconclusive = weak or mixed curves; inactive = no such curve, though single readings can be large; an effect the other way counts as inactive or inconclusive.
# Tests used:
# [1] = biological target: Cytochrome P450 2D6 (Homo sapiens) (UniProt P10635); test: Cytochrome P450 Family 2 Subfamily D Member 6 (CYP2D6) small molecule antagonists: luciferase reporter qHTS assay (AID 1671196); also: nearly all actives have a fitted effect of over 50% in size; also: potency is read from the fitted curve at half-maximal effect; as to activity change, negative = inhibition: series mostly up to about 120 µM
# How it was run: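 Test chemicals meet CYP2D6 plus proluciferin substrate (10 min, RT); NADPH regenerating solution then drives turnover for 1 h. Detection reagent halts the reaction; luminescence measured after 20 min.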
# [2] = biological target: Cytochrome P450 2C19 (Homo sapiens) (UniProt P33261); test: Cytochrome P450 Family 2 Subfamily C Member 19 (CYP2C19) small molecule antagonists: luciferase reporter qHTS assay (AID 1671197); also: nearly all actives have a fitted effect of over 65% in size; also: potency is read from the fitted curve at half-maximal effect; as to activity change, negative = inhibition: series mostly up to about 120 µM
# How it was run: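 P450-Glo CYP2C19 system: enzyme-substrate mix with compound 10 min at room temperature, then NADPH regeneration solution, 1 h at 37C. Proluciferin-to-luciferin conversion detected by luminescence after 20 min with detection reagent; ketoconazole as positive control.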
# [3] = biological target: Cytochrome P450 2C9 (Homo sapiens) (UniProt P11712); test: Cytochrome P450 Family 2 Subfamily C Member 9 (CYP2C9) small molecule antagonists: luciferase reporter qHTS assay (AID 1671198); also: nearly all actives have a fitted effect of over 50% in size; also: potency is read from the fitted curve at half-maximal effect; as to activity change, negative = inhibition: series mostly up to about 120 µM
# How it was run: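 CYP2C9 activity was measured with a P450-Glo proluciferin substrate. Enzyme–substrate mix was held with compound for 10 min at room temperature, then NADPH regeneration solution was added for 1 h at 37C. Luciferin product was read as luminescence.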
# [4] = biological target: Cytochrome P450 3A4 (Homo sapiens) (UniProt P08684); test: Cytochrome P450 Family 3 Subfamily A Member 4 (CYP3A4) small molecule antagonists: luciferase reporter qHTS assay (AID 1671201); also: nearly all actives have a fitted effect of over 50% in size; also: potency is read from the fitted curve at half-maximal effect; as to activity change, negative = inhibition: series mostly up to about 120 µM
# How it was run: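 CYP3A4 activity was followed with a P450-Glo proluciferin substrate. Test compounds in DMSO were preincubated 10 min; NADPH regeneration then ran 1 h, and light output was read 20 min after detection reagent.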
# [5] = biological target: Voltage-gated inwardly rectifying potassium channel KCNH2 (Homo sapiens) (UniProt Q12809); test: Human Ether-a-go-go-Related Gene (hERG) channel small molecule antagonists: fluorescence cell-based qHTS assay (AID 1671200); also: nearly all actives have a fitted effect of over 50% in size; also: potency is read from the fitted curve at half-maximal effect;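 as to activity change, negative = inhibition: hERG-expressing U2OS cells given a thallium stimulus after FluxOR II dye loading; series mostly up to about 77 µM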
# How it was run: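 In this thallium-flux screen, overnight-cultured U2OS cells bearing the channel are dye-loaded in darkness for an hour, rested 10 min at room temperature, and then monitored kinetically at 480/540 nm for two minutes post-stimulus.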
# [6] = biological target: Cytochrome P450 1A2 (Homo sapiens) (UniProt P05177); test: Cytochrome P450 Family 1 Subfamily A Member 2 (CYP1A2) small molecule antagonists: luciferase reporter qHTS assay (AID 1671199)
# How it was run: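 Steps: enzyme-substrate mix dispensed; test compounds and furafylline control pinned in; 10 min room temperature; NADPH regeneration solution added, 1 h; reaction stopped with luciferin detection reagent; luminescence read after 20 min.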
# Cytochrome P450 2D6 (Homo sapiens), sequence (P10635 whole entry, looked up): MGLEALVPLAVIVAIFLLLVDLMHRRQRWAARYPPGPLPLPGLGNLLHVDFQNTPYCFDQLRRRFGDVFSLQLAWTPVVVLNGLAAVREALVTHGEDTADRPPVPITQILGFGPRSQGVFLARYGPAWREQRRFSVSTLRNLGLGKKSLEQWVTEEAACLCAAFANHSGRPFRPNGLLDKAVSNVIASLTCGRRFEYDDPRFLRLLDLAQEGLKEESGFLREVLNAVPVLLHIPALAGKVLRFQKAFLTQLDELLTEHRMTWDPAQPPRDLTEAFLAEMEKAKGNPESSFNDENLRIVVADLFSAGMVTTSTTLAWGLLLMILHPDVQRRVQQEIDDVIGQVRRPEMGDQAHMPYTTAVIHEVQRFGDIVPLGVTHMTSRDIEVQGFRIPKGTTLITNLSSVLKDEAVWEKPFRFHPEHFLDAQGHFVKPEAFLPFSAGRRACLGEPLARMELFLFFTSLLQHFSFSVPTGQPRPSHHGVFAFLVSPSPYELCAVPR
# Cytochrome P450 3A4 (Homo sapiens), sequence (P08684 whole entry, looked up): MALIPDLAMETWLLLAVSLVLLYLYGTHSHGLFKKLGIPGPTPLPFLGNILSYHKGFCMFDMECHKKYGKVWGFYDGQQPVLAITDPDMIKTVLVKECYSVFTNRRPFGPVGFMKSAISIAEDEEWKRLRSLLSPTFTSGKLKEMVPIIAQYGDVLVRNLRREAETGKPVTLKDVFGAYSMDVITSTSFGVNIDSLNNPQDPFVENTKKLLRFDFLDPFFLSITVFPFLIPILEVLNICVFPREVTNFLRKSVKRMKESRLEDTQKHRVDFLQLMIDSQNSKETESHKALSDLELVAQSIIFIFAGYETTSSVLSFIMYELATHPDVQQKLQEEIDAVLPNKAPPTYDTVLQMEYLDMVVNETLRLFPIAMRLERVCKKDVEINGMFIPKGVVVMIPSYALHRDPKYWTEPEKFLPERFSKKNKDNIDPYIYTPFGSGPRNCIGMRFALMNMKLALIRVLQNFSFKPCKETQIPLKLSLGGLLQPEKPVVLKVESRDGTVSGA
# Cytochrome P450 2C19 (Homo sapiens), sequence (P33261 whole entry, looked up): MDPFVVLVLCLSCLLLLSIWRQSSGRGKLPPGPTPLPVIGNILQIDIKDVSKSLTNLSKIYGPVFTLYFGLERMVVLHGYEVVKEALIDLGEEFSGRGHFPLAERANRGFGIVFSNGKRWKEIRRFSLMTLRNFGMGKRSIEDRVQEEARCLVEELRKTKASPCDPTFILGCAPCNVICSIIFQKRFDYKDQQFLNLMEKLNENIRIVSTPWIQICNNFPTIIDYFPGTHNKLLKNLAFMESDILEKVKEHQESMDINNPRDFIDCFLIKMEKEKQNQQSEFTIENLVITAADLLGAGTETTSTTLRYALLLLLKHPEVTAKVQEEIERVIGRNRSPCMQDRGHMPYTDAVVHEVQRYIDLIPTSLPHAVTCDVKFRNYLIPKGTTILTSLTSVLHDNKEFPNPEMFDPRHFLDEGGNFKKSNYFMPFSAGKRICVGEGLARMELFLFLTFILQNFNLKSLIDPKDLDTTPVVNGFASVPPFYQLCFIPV
# Cytochrome P450 1A2 (Homo sapiens), sequence (P05177 whole entry, looked up): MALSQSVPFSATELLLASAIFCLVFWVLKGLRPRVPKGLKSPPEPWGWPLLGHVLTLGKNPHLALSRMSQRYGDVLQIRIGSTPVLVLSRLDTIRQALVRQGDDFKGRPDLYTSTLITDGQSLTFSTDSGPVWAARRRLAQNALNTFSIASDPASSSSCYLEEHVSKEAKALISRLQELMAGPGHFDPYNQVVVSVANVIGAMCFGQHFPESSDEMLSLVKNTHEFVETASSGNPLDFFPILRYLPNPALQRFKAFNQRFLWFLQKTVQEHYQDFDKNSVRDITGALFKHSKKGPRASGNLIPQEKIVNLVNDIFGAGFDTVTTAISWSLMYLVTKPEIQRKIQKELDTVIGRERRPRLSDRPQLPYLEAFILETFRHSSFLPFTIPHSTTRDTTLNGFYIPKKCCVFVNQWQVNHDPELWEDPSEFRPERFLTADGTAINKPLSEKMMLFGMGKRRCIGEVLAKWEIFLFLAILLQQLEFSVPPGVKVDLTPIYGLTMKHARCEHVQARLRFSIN
# Cytochrome P450 2C9 (Homo sapiens), sequence (P11712 whole entry, looked up): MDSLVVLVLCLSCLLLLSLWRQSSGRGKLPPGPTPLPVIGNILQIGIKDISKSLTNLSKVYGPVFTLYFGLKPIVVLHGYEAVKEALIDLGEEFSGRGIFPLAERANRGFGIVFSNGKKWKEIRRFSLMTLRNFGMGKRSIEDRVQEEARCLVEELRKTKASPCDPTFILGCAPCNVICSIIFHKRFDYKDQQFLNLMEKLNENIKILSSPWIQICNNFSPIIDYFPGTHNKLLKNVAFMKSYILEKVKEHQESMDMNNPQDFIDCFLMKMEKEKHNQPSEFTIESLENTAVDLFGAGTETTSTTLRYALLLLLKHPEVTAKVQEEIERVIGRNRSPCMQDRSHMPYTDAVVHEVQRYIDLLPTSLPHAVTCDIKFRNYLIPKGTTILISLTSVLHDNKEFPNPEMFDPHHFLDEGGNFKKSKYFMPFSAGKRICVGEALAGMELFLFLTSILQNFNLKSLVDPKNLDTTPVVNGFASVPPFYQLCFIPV
# Voltage-gated inwardly rectifying potassium channel KCNH2 (Homo sapiens), sequence (Q12809 whole entry, looked up): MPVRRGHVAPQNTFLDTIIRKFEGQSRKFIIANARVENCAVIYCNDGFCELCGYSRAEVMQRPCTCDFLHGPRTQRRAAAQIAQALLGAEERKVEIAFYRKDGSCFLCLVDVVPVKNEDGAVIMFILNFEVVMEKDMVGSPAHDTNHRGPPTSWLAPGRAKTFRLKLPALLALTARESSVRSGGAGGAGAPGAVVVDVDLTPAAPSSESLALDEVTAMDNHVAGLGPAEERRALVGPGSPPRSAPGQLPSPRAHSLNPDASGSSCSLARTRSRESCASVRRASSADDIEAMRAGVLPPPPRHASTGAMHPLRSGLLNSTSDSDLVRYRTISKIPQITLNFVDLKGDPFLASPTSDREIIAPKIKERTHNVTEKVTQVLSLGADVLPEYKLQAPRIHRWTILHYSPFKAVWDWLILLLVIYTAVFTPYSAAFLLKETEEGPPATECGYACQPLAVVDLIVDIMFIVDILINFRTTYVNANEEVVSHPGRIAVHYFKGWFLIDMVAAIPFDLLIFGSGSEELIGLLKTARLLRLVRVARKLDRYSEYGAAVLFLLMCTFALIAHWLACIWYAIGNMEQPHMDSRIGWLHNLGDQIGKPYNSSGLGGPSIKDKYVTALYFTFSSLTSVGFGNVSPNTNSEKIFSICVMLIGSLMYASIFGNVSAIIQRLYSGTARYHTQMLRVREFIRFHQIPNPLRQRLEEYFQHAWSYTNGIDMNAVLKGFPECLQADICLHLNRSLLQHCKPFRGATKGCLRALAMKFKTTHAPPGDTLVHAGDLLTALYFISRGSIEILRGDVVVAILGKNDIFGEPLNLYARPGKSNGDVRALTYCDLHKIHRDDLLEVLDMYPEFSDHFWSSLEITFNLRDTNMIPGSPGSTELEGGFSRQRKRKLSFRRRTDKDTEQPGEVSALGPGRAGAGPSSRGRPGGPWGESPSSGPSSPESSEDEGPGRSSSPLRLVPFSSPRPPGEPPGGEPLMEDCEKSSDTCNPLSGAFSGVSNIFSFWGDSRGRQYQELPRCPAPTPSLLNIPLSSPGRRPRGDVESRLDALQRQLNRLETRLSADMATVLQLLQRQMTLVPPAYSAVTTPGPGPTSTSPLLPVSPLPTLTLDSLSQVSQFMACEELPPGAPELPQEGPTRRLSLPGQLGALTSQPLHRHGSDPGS
compound,measurement,setting,value
ClCCCl,Potency,[1],inactive
same,Potency,[2],inactive
same,Potency,[3],inactive
same,Potency,[4],inactive
On1nnc2ccccc21,Potency,[1],35.6 µM (active)
same,Potency,[2],inactive
same,Potency,[3],inactive
same,Potency,[5],inactive
same,Potency,[4],inactive
COc1ccc(S(=O)(=O)N2c3ccc(Cl)cc3[C@@](O)(c3ccccc3Cl)[C@H]2C(=O)N2CCC[C@@H]2C(N)=O)cc1OC,Potency,[1],inactive
same,Potency,[3],17.4 µM (active)
same,Potency,[6],inactive
CCCCCCCC/C=C\CCCCCCCC(=O)OCCCC,"activity change, negative = inhibition",[1],-8.07% [at 23.6 µM]
same,"activity change, negative = inhibition",[2],-24.4% [at 23.6 µM]
same,Potency,[6],inactive
same,"activity change, negative = inhibition",[4],-4.05% [at 23.6 µM]
CC(CC=O)CCCC(C)(C)O (stereo not given),Potency,[1],39.7 µM (active)
same,Potency,[2],79.2 µM (active)
same,Potency,[5],inactive
same,Potency,[4],inactive
C[Si](C)(C)C,Potency,[1],inactive
same,Potency,[2],inactive
same,Potency,[3],inactive
same,Potency,[5],inactive
same,Potency,[4],inactive
CCCN1C[C@H](CSC)C[C@@H]2c3cccc4[nH]cc(c34)C[C@H]21,Potency,[1],0.155 µM (active)
same,Potency,[3],inactive
same,Potency,[6],inactive
same,Potency,[5],7.56 µM (active)
NCCS,Potency,[1],inactive
same,Potency,[6],inactive
same,Potency,[5],inactive
same,Potency,[4],inactive
CC(C(=O)O)c1ccc2c(c1)CC(=O)c1ccccc1S2 (stereo not given),Potency,[1],inactive
same,Potency,[5],inactive
same,Potency,[4],inactive
CC(CN)CC(C)(C)CCN (stereo not given),Potency,[1],11.5 µM (active)
same,Potency,[5],inactive
same,Potency,[4],5.16 µM (active)
O=S(=O)(O)c1ccc2cc(O)c(S(=O)(=O)O)cc2c1,Potency,[2],inactive
same,Potency,[3],inactive
same,Potency,[5],inactive
same,Potency,[4],inactive
CC(C)=O,Potency,[2],inactive
same,Potency,[6],inactive
CN1C(C)(C)CCCC1(C)C,Potency,[1],2.45 µM (active)
same,Potency,[5],inactive
same,Potency,[4],inactive
O=C1O[C@@H]2[C@@H](O)[C@H](O)O[C@@H]2[C@H]1O,Potency,[1],inactive
same,Potency,[4],inactive
